Where “and” joins values, the source holds several entries; their conditions need not be identical. Identical values can stand only once. About 2,000 (36%) of roughly 5,500 compounds were called active. Not shown: some 18% with an inconclusive outcome. Rule as the data show it: active = normalized growth mostly below about 0.91 (no sharp cut-off); inconclusive = no clear call, values can overlap the other calls; inactive = mostly above about 0.92. The list shows a part of the results.
Test: chemical genetic growth profiling, strain panel (AID 1159580);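 also: tested at 20 µM; growth read once vehicle control cultures reached saturation at 30 °C; 1 = growth at the plate median or of vehicle wells; lower values mean less growth of the strain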
Settings: S. cerevisiae deletion strains, growth OD

Measured: normalized growth

CC1CC[C@]2(NC1)O[C@H]1CC3C4CC[C@H]5C[C@@H](O)CC[C@]5(C)C4CC[C@]3(C)[C@H]1[C@@H]2C (stereo not given in full)
active: locus YAL021C, strain ccr4, hits give low values 0.173 | locus YAL026C, strain drs2, hits give low values 0.0682 | locus YAL030W, strain snc1, hits give low values 0.0859 | locus YBL061C, strain skt5, hits give low values 0.109 | locus YBR009C, strain hhf1, hits give low values 0.0771 | locus YBR021W, strain FUR4, hits give low values 0.272 | locus YBR023C, strain chs3, hits give low values 0.102 | locus YBR171W, strain sec66, hits give low values 0.159 | locus YBR229C, strain ROT2, hits give low values 0.107 | locus YBR231C, strain swc5, hits give low values 0.167 | locus YBR279W, strain paf1, hits give low values 0.143 | locus YCL011C, strain gbp2, hits give low values 0.0814 | locus YCL016C, strain dcc1, hits give low values 0.103 | locus YCL029C, strain bik1, hits give low values 0.0809 | locus YCL061C, strain MRC1, hits give low values 0.103 | locus YCL069W, strain vba3, hits give low values 0.0775 | locus YCR088W, strain abp1, hits give low values 0.111 | locus YDL005C, strain med2, hits give low values 0.104 | locus YDL035C, strain GPR1, hits give low values 0.0845 | locus YDL040C, strain nat1, hits give low values 0.164 | locus YDL074C, strain BRE1, hits give low values 0.148 | locus YDL101C, strain DUN1, hits give low values 0.0938 | locus YDL185W, strain tfp1, hits give low values 0.0599 | locus YDL192W, strain arf1, hits give low values 0.0839 | locus YDR001C, strain nth1, hits give low values 0.108 | locus YDR069C, strain doa4, hits give low values 0.386 | locus YDR101C, strain arx1, hits give low values 0.104 | locus YDR137W, strain rgp1, hits give low values 0.534 | locus YDR159W, strain sac3, hits give low values 0.11 | locus YDR162C, strain NBP2, hits give low values 0.0587 | locus YDR195W, strain ref2 0.225 | locus YDR297W, strain sur2, hits give low values 0.102 | locus YDR318W, strain mcm21, hits give low values 0.0797 | locus YDR334W, strain swr1, hits give low values 0.0978 | locus YDR335W, strain msn5, hits give low values 0.101 | locus YDR388W, hits give low values 0.0652 | locus YDR392W, strain spt3, hits give low values 0.0848 | locus YDR502C, strain sam2, hits give low values 0.0839 | locus YEL003W, strain gim4, hits give low values 0.0733 | locus YEL037C, strain rad23, hits give low values 0.197 | locus YEL061C, strain CIN8 (second series), hits give low values 0.0698 | locus YER015W, strain faa2, hits give low values 0.118 | locus YER016W, strain bim1, hits give low values 0.102 | locus YER110C, hits give low values 0.135 | locus YER111C, strain swi4, hits give low values 0.0988 | locus YER155C, strain BEM2 (second series), hits give low values 0.113 | locus YER155C, strain BEM2, hits give low values 0.0788 | locus YER167W, strain BCK2, hits give low values 0.0623 | locus YFR010W, strain ubp6, hits give low values 0.375 | locus YGL078C, strain dbp3, hits give low values 0.124 | locus YGL086W, strain mad1, hits give low values 0.073 | locus YGL167C, strain pmr1, hits give low values 0.319 | locus YGL173C, strain kem1, hits give low values 0.442 | locus YGL227W, strain vid30, hits give low values 0.0819 | locus YGL240W, strain doc1, hits give low values 0.257 | locus YGL248W, strain PDE1, hits give low values 0.0587 | locus YGL253W, strain hxk2, hits give low values 0.0659 | locus YGR135W, strain pre9, hits give low values 0.0764 | locus YGR229C, strain SMI1, hits give low values 0.0768 | locus YGR252W, strain gcn5, hits give low values 0.211 | locus YHR013C, strain ard1, hits give low values 0.136 | locus YHR027C, strain rpn1, hits give low values 0.324 | locus YHR030C, strain SLT2, hits give low values 0.142 | locus YHR079C, strain IRE1 (second series), hits give low values 0.0949 | locus YHR079C, strain IRE1, hits give low values 0.54 | locus YHR094C, strain hxt1, hits give low values 0.0761 | locus YHR129C, strain ARP1, hits give low values 0.0658 | locus YHR142W, strain chs7, hits give low values 0.0852 | locus YHR200W, strain rpn10, hits give low values 0.103 | locus YIL066C, strain RNR3, hits give low values 0.0618 | locus YIL073C, strain SPO22, hits give low values 0.125 | locus YIL125W, strain kgd1, hits give low values 0.102 | locus YIR030C, strain dcg1, hits give low values 0.0851 | locus YJL092W, strain hpr5, hits give low values 0.0924 | locus YJL095W, strain BCK1 (second series), hits give low values 0.0627 | locus YJL095W, strain BCK1, hits give low values 0.0635 and 0.17 | locus YJL115W, strain asf1, hits give low values 0.113 | locus YJL129C, strain trk1, hits give low values 0.102 | locus YJL134W, strain LCB3, hits give low values 0.0651 | locus YJL154C, strain vps35, hits give low values 0.156 | locus YJL164C, strain tpk1, hits give low values 0.0795 | locus YJL166W, strain qcr8, hits give low values 0.0744 | locus YJL168C, strain set2, hits give low values 0.0986 | locus YJL187C, strain SWE1 (second series), hits give low values 0.0801 | locus YJR043C, strain POL32, hits give low values 0.0984

— PubChem BioAssay AID1159580 (chemical genetic matrix, 2015)
